9 compounds from PubChem BioAssay (NCI) can be followed below.

This is part of a sample that, as a whole, favours compounds with a hit. Of some 83,000 tested, about 20% had one in any assay.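 Negative percent growth values reflect cell death: -40 means 40% of the cells present at the start died, and -100 means all died.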 Unmarked numbers belong to inactive results. Activity calls are given as the source filed them. How the source made its calls: active means growth percent below 10; inactive means the rest.

What all share (test): NCI-60 one-dose screen, 48 h (100 = growth as untreated, 0 = no growth, -100 = all killed)
One test has as its system HT29 colon. Particulars: 10 µM unless noted.
Another test concerns SNB-75 CNS. As to conditions: 10 µM unless noted.
Another test relates to SNB-19 CNS. As to conditions: 10 µM unless noted.
The subject of a further test is U251 CNS. As to conditions: 10 µM unless noted.
The next test concerns PC-3 prostate. Particulars: 10 µM unless noted.
The next test has as its system SK-MEL-5 melanoma. Particulars: 10 µM unless noted.
A further test concerns UACC-62 melanoma. Particulars: 10 µM unless noted.
The test system of another test is LOX IMVI melanoma. As to conditions: 10 µM unless noted.
A further test has as its system SK-MEL-28 melanoma. Particulars: 10 µM.
The subject of the next test is SK-MEL-2 melanoma. As to conditions: 10 µM unless noted.
The test system of another test is SN12C renal. As to conditions: 10 µM unless noted.
A further test has as its system UO-31 renal. As to conditions: 10 µM unless noted.
The next test deals with TK-10 renal. As to conditions: 10 µM unless noted.
For another test, the system named is ACHN renal. Particulars: 10 µM unless noted.
The subject of a further test is CAKI-1 renal. Particulars: 10 µM unless noted.
The subject of another test is A498 renal. Particulars: 10 µM unless noted.
The test system of the next test is CCRF-CEM leukemia. As to conditions: 10 µM unless noted.
Another test concerns MOLT-4 leukemia. Particulars: 10 µM unless noted.
A further test deals with SR leukemia. Particulars: 10 µM unless noted.
For another test, the system named is EKVX NSCLC. Particulars: 10 µM unless noted.

For `O=C(NC1CCN(Cc2ccccc2)CC1)c1cc(C(=O)NC2CCN(Cc3ccccc3)CC2)cc(C(=O)NC2CCN(Cc3ccccc3)CC2)c1`, the growth was 75% with HT29 colon; 68% with SNB-75 CNS; 85.7% in the test with SNB-19 CNS; 72.4% with U251 CNS; 74.4% with PC-3 prostate; 85.2% in the test on SK-MEL-5 melanoma. Also, the growth in the test with UACC-62 melanoma is 84.9%; in the test on LOX IMVI melanoma, -69.6% (active); with SK-MEL-28 melanoma it was 95.6%; with SK-MEL-2 melanoma it was 73.6%; with SN12C renal, 69.2%; with UO-31 renal it was -29.8% (active). For the same compound, the growth with TK-10 renal was 80.8%; with ACHN renal it was 94.5%; in the test on CAKI-1 renal it was 12.2%; with A498 renal, 96.1%; with CCRF-CEM leukemia, 2.34% (active); in the test on MOLT-4 leukemia, 45.8%.

Take `COc1cc(CNC(=O)c2ccsc2Nc2ccnc(C(F)(F)F)c2)ccc1O`: the growth in the test with HT29 colon was 97.8%; in the test on SNB-75 CNS, 101%; with SNB-19 CNS it was 96%; in the test on U251 CNS, 95.4%; with PC-3 prostate it was 88.1%; in the test with SK-MEL-5 melanoma, 98.2%. The growth was 102% with UACC-62 melanoma; 91.7% in the test with LOX IMVI melanoma; 118% with SK-MEL-28 melanoma; 103% in the test on SK-MEL-2 melanoma; 94.6% in the test on SN12C renal; 82.7% in the test with UO-31 renal. Also, the growth with TK-10 renal was 99.8%; in the test with ACHN renal, 98.2%; in the test on CAKI-1 renal, 95.7%; in the test with A498 renal, 93%; in the test with CCRF-CEM leukemia it was 83.7%; with MOLT-4 leukemia, 85.4%.

`O=C1c2ccc3c4c(ccc(c24)C(=O)N1CCCCO)C(=O)N(CCCCO)C3=O`: the growth is 10.9% in the test with HT29 colon; 54.2% in the test on SNB-75 CNS; 91.4% in the test on SNB-19 CNS; 72.3% with U251 CNS; 63% in the test with PC-3 prostate; 78.4% in the test on SK-MEL-5 melanoma. In addition, the growth in the test on UACC-62 melanoma is 79.6%; in the test on LOX IMVI melanoma it was 59.9%; with SK-MEL-28 melanoma it was 15.6%; with SK-MEL-2 melanoma, 58.1%; in the test with SN12C renal it was 72%; in the test with UO-31 renal it was 24.4%. In addition, the growth is 22.5% with TK-10 renal; 43.9% in the test with ACHN renal; 35.4% in the test on CAKI-1 renal; 56.2% in the test on A498 renal; 6.38% (active) with CCRF-CEM leukemia; 22.5% with MOLT-4 leukemia.

Turning to `Oc1ccc(-c2nc(-c3ccc4oc5ccc(-c6[nH]c(-c7ccc(O)cc7)nc6-c6ccccc6)cc5c4c3)c(-c3ccccc3)[nH]2)cc1`, the growth is 34.6% in the test on HT29 colon; 39.2% in the test with SNB-75 CNS; 63.5% with SNB-19 CNS; 58.2% in the test with U251 CNS; 52.1% in the test on PC-3 prostate; 70.8% with SK-MEL-5 melanoma. Moreover, the growth in the test on UACC-62 melanoma is 49.9%; in the test with LOX IMVI melanoma it was 67.5%; in the test on SK-MEL-28 melanoma, 77.8%; in the test on SK-MEL-2 melanoma it was 93.7%; with SN12C renal it was 39.3%; in the test with UO-31 renal, 39.2%. Also, the growth in the test with TK-10 renal was 80.3%; in the test with ACHN renal, 73.5%; in the test with CAKI-1 renal, 69.5%; in the test with A498 renal, 77.5%; with CCRF-CEM leukemia it was 43.9%; with MOLT-4 leukemia, 57.1%. For the same compound, the growth with SR leukemia was 43.1%.

With `O=C1/C(=C/c2cccc(O)c2)COc2ccc(O)cc21`, the growth is 72.7% in the test with HT29 colon; 96.4% with SNB-75 CNS; 80% in the test on SNB-19 CNS; 29.6% in the test with U251 CNS; 72.7% in the test on PC-3 prostate; 86.9% with SK-MEL-5 melanoma. Moreover, the growth with UACC-62 melanoma is 82.4%; with LOX IMVI melanoma it was -57.1% (active); with SK-MEL-28 melanoma it was 102%; in the test on SK-MEL-2 melanoma it was 108%; in the test on SN12C renal, 73.8%; with UO-31 renal, 79.6%. In addition, the growth is 130% in the test on TK-10 renal; 67.3% with ACHN renal; 95.3% with CAKI-1 renal; 117% in the test with A498 renal; 8.33% (active) in the test on CCRF-CEM leukemia; 33.3% in the test on MOLT-4 leukemia. Further, the growth in the test with SR leukemia is 10.5%.

Take `Cc1sc2ncnc(Sc3nc4ccccc4[nH]3)c2c1C`: the growth with HT29 colon was -64.4% (active); in the test with SNB-75 CNS, -85.4% (active); in the test on SNB-19 CNS, -21.7% (active); with U251 CNS, -80.9% (active); in the test with PC-3 prostate it was -43.3% (active); with SK-MEL-5 melanoma, -96.9% (active). Besides, the growth with UACC-62 melanoma was -91.8% (active); in the test on LOX IMVI melanoma, -80% (active); in the test on SK-MEL-28 melanoma it was -92.5% (active); in the test on SK-MEL-2 melanoma it was -81.6% (active); with SN12C renal it was 25%; in the test with UO-31 renal, -86.2% (active). Moreover, the growth was -87.2% (active) in the test with TK-10 renal; -82.7% (active) in the test with ACHN renal; -68.6% (active) with CAKI-1 renal; 24.5% with A498 renal; -53.2% (active) in the test on CCRF-CEM leukemia; -48.4% (active) with MOLT-4 leukemia.

Turning to `O=c1oc2ccc(-c3ccc(F)cc3F)cc2c(=O)n1-c1cccc(C(F)(F)F)c1`, the growth in the test on HT29 colon was 31.3%; in the test with SNB-75 CNS, -7.33% (active); in the test on SNB-19 CNS, 14.4%; with U251 CNS it was 4.94% (active); with PC-3 prostate it was 3.58% (active); in the test on SK-MEL-5 melanoma, -76.4% (active). The growth with UACC-62 melanoma is 7.26% (active); in the test with LOX IMVI melanoma, 25.7%; in the test on SK-MEL-28 melanoma, 25%; in the test with SK-MEL-2 melanoma, -15.9% (active); in the test on SN12C renal it was 4.72% (active); with UO-31 renal, 1.41% (active). In addition, the growth is 11.6% in the test on TK-10 renal; 6.31% (active) with ACHN renal; -12.6% (active) in the test on CAKI-1 renal; -42.6% (active) in the test on A498 renal; 10.4% in the test with CCRF-CEM leukemia; 1.99% (active) with MOLT-4 leukemia.

For `CCN(CCO)CCNc1ccc(C)c2sc3cc(Cl)ccc3c(=O)c12`, the growth in the test on HT29 colon was -77.3% (active); in the test on SNB-75 CNS, 62.5%; in the test on SNB-19 CNS, 44.5%; in the test on U251 CNS, -32.1% (active); with PC-3 prostate, 21.8%; in the test with SK-MEL-5 melanoma it was -94.3% (active). For the same compound, the growth in the test on UACC-62 melanoma was -53.1% (active); with LOX IMVI melanoma it was -94.8% (active); in the test on SK-MEL-28 melanoma, -61.7% (active); in the test with SK-MEL-2 melanoma it was 94.4%; with EKVX NSCLC, 84.4%; in the test on SN12C renal, 37.8%. The growth in the test with ACHN renal was 7.81% (active); in the test with CAKI-1 renal, 68%; in the test on A498 renal it was 1.76% (active); with CCRF-CEM leukemia, 14.4%; with MOLT-4 leukemia, 7.65% (active); in the test on SR leukemia, -19.4% (active).

Take `CCCCOCc1cc(CN2CCN(C)CC2)c(O)c2ncccc12`: the growth with HT29 colon is 96%; in the test with SNB-75 CNS, 68.2%; in the test on SNB-19 CNS, 48.6%; in the test with U251 CNS it was 27.8%; in the test with PC-3 prostate it was 34.3%; in the test on SK-MEL-5 melanoma, 50.6%. Further, the growth is 53% in the test on UACC-62 melanoma; 35.9% in the test with LOX IMVI melanoma; 74.7% with SK-MEL-28 melanoma; 97.7% with SK-MEL-2 melanoma; 38.4% in the test on EKVX NSCLC; 62% in the test on SN12C renal. In addition, the growth in the test with ACHN renal was 27.9%; with CAKI-1 renal, 19.5%; in the test on A498 renal, 70.1%; in the test with CCRF-CEM leukemia, 31.8%; with MOLT-4 leukemia it was 60.6%; with SR leukemia, 35.9%.
